# Results taken from PubChem BioAssay AID1259415 (National Center for Advancing Translational Sciences (NCATS), 2018).
# Out of some 410,000 compounds screened, about 18,000 (4.4%) were called active. About 7% were inconclusive and are not listed. The full list was thinned out, with actives kept by preference. Unmarked numbers belong to inactive results. No stated cut-off is given here; in the data, active means activity change below about -60%; inconclusive means no clear call, values can overlap the other calls; inactive means above about -39%.
# Assay: qHTS Assay for inhibitors of the human cytomegalovirus (HCMV)
# Details: HFF cells, HCMV-luciferase reporter, 72 h; at 57.5 µM; stronger effect = lower value
# Procedure, shortened: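 Luciferase read-out from HCMV-luciferase-infected HFFs (MOI 1 PFU/cell) 72 h post infection at 37C; compounds added after 16 h cell attachment; activity normalized between buffer-only basal and Salinomycin (10uM) inhibitor controls.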
# On the % scale 0 is the no-effect control and ±100 the full control effect.
row,Compound,"activity change, negative = inhibition"
1,CCCNC(=O)C1CCN(c2nc3ccc(C)cc3[nH]2)CC1,0% (active)
2,Cc1noc(C)c1C(=O)NC(C)c1ccc2c(c1)OCO2 (stereo not given),59.8%
3,COC(=O)[C@@]1(Cc2ccc(F)cc2)[C@H]2c3cc(C(=O)N(C)C)n(CCc4c[nH]c5ccc(OC)cc45)c3C[C@H]2CN1C(=O)c1ccccc1,-82.3% (active)
4,COc1ccc(-c2nn(CC(=O)Nc3ccccc3F)c3c2cnc2ccc(F)cc23)cc1,39.2%
5,COC(=O)c1cc(=O)n(-c2c(Cl)cc(C(F)(F)F)cc2Cl)[nH]1,31.8%
6,COc1cc(OC)cc(C(=O)NCCc2csc3nc(-c4ccccc4F)nn23)c1,-6.5%
7,O=C(CCS(=O)(=O)c1cc(Br)cc2c1N(C(=O)C1CC1)CC2)Nc1ccc(Br)cc1F,-5.42%
8,COc1ccc(C2(Nc3cccc(F)c3)C(=O)c3ccccc3C2=O)cc1,3.54%
9,CC(Sc1oc(-c2ccco2)nc1S(=O)(=O)c1ccc(Br)cc1)c1ccccc1 (stereo not given),0.136%
10,CC(=O)c1ccc(OCC(=O)N(C)C2CCS(=O)(=O)C2)cc1 (stereo not given),-17%
11,CCN(CC)CCNC(=O)c1ccc(NC(=O)c2c(F)cccc2Cl)cc1,-23.1%
12,C#CCOc1ccc(C2CC(=O)Nc3c2c(C)nn3-c2nc(C)cc(C)n2)cc1 (stereo not given),-10.8%
13,Clc1ccc(CSc2nncn3c2cc2occc23)cc1,-20.2%
14,N#C/C(=C(/O)COC(=O)COc1ccc(Cl)cc1)c1nc2ccccc2[nH]1,-101% (active)
15,Cc1cc(C)n(CC(=O)Nc2ccc([N+](=O)[O-])cc2)n1,-4.15%
16,C=CCNc1ncnc2ccc(Br)cc12,-60.6% (active)
17,CC1=C(C(=O)OCC(C)C)C(c2ccc(OCc3ccccc3)cc2)N2C(=O)CCSC2=N1 (stereo not given),14.9%
18,COc1ccc(N(CC(=O)NCCc2ccc(Cl)cc2)S(=O)(=O)c2c(C)nn(C)c2C)cc1,-14.4%
19,Oc1ccccc1-c1nc(/C=C/c2ccc(F)cc2)no1,94.7%
20,COCCNC(=O)CSc1nc(-c2ccccc2)[nH]c1-c1ccc(C)cc1,-25.2%
21,Brc1ccc2ncnc(NCc3cccnc3)c2c1,-65.9% (active)
22,CCCS(=O)(=O)c1c(Nc2ccccc2C)sc(C(=O)c2ccccc2)c1N,16.8%
23,CCCOc1ccc(NC(=O)CC2C(=O)N(c3ccccc3)C(=O)N2Cc2ccco2)cc1 (stereo not given),38.3%

row,Compound,"activity change, negative = inhibition"
1,COc1cccc(NC(=O)C2C(c3ccccc3)C2(Cl)Cl)c1 (stereo not given),-32.5%
2,O=C(NCC1CCCCC1)NCC1CCCCC1,-74.2% (active)
3,CC(C)c1nc(SCC(=O)Nc2cccc(C(=O)O)c2)c2c3c(sc2n1)CCCC3,-5.06%
4,COc1ccc(NC(=O)CCCN2C(=O)C(c3ccccc3)Oc3cccnc32)cc1 (stereo not given),37.1%
5,CC(=O)Nc1ccc(NC(=O)C2CCCN(S(=O)(=O)c3ccc4c(c3)CCCC(=O)N4)C2)cc1 (stereo not given),20.2%
6,CCC(Cc1ccccc1)NS(=O)(=O)c1ccc2c(c1)NC(=O)CS2 (stereo not given),-70.6% (active)
7,Cc1ccc(-n2nc(C)c(C(=O)O)c2-n2cccc2)cc1,3.17%
8,CC(C)CCNC(=O)CSc1nc2ccccc2nc1Cc1ccc(Cl)cc1,-7.66%
9,COc1ccc2c(c1)CCc1c(C(=O)Nc3cc(C)ccc3O)noc1-2,-8.9%
10,O=C(/C(=C/c1cccc(Cl)c1)c1nc2ccccc2[nH]1)c1ccccc1,-99.6% (active)
11,COc1cccc2sc(Nc3nc(C)c(C(C)=O)s3)nc12,-77% (active)
12,CCCCCCCCCCCCC(NC(C)=O)(C(=O)OCC)C(=O)OCC,12.4%
13,N=c1ccccn1Cc1ccccc1,-18.5%
14,CCOc1ccccc1CNC(=O)c1cnc2c(-c3ccc(OCC)c(OCC)c3)c(C)nn2c1C,-3.31%
15,CCOC(=O)c1ccc(NC(=O)c2c(NCc3cccc(OC)c3)sc3c2CCC3)cc1,-1.86%
16,Cc1nc2ccccc2c2oc(C(=O)NCCCN3CCC(C)CC3)cc12,52.7%
17,O=C(N/N=C/c1ccc(O)c(O)c1)C1c2ccccc2Oc2ccccc21,23.9%
18,O=C(NCCCN1CCN(c2ccc(F)cc2)CC1)Nc1ccc([N+](=O)[O-])cc1,-37.5%
19,CC(CC(=O)Nc1ccccc1)n1ccnc1 (stereo not given),39%
20,COc1ccc(/C=C/C(=O)Nc2ccc(C)cc2)cc1S(=O)(=O)N1CCOCC1,-73.1% (active)
21,CN1OC[C@@H]2CN(C(=O)C(C)(C)C)[C@H](c3ccc(-n4ccnc4)cc3)C[C@@H]21,22.3%
22,O=C(c1cnn(-c2ccc(F)cc2)c1-n1cccc1)N1CCN(c2ccc(F)cc2)CC1,-8.43%
23,CCCOc1ccc(N2CC(C(=O)Nc3ccccn3)CC2=O)cc1 (stereo not given),6.17%

row,Compound,"activity change, negative = inhibition"
1,O=C(CSc1ccsc1[N+](=O)[O-])N1CCCCC1,3.43%
2,CCCCCCc1cc2cc(-c3nnc(-c4ccccc4)o3)c(=O)oc2cc1O,-100% (active)
3,O=C(CCn1c(=O)c2ccccc2n(Cc2ccc(Cl)cc2)c1=O)NCc1ccc2c(c1)OCO2,10.1%
4,Cc1nnc(SCc2nc3ccccc3nc2C)s1,32.2%
5,Cc1nc2sc3c(c2c(=O)n1NC(=O)CCl)CCCC3,-63.7% (active)
6,COC(=O)CC1=NN(c2nc(C)cc(C)n2)C(=O)C1,-72.6% (active)
7,CC(=O)N1c2ccc(S(=O)(=O)N3CCCCCC3)cc2CC1C(=O)NCc1ccccc1C (stereo not given),8.34%
8,O=C(CSc1nccn1Cc1ccc(F)cc1)NCc1ccccc1,-14.9%
9,CC(C)OCCCn1c(SCC(=O)c2ccccc2)nc2c(sc3ccccc32)c1=O,-3.18%
10,CCOc1cc2[nH]c(=S)n(Cc3ccc(C(=O)N4CCN(C)CC4)cc3)c(=O)c2cc1OCC,-95.9% (active)
11,CCOC(=O)[C@]12CCC=C1N(Cc1ccco1)C(=O)[C@H](CC(=O)N1CCSCC1)C2,-10.1%
12,CC1CCCC(NC(=O)COC(=O)[C@@H]2CC(O)CN2S(=O)(=O)c2ccc3c(c2)OCCO3)C1C (stereo not given in full),10.5%
13,COc1ccc(-c2nc3ccccc3o2)cc1NC(=O)c1cc([N+](=O)[O-])ccc1N1CCOCC1,17.1%
14,CCOc1ccc(C(CC(=O)O)n2cnnn2)cc1OC (stereo not given),-29.4%
15,CCc1nn(CC(=O)Nc2cccc(C)c2C)c(=O)c2cc3sccc3n12,-1.56%
16,CC(C)C[C@@H](COCc1ccc(Cl)cc1)N1CCN(C(=O)c2ccc(Cl)cc2Cl)CCC1=O,-13.1%
17,CC1Oc2ccccc2N(Cc2cccnc2)C1=O (stereo not given),49.3%
18,CCOC(=O)c1ccc(NC(=O)CCS(=O)(=O)c2ccc(C)cc2)cc1,0%
19,COC1=CCC2([N+](=O)[O-])CN(CC(=O)O)CC1([N+](=O)[O-])C2 (stereo not given),-16.1%
20,CCN(CC(=O)NC(=O)NCc1ccccc1)Cc1nc2ccccc2c(=O)[nH]1,5.98%
21,COc1cccc(CNc2nccn(-c3ccc(OC)c(OC)c3)c2=O)c1,13.5%
22,O=C(N/N=C/c1c(O)n(C2CC2)c(=S)[nH]c1=O)c1ccccc1,-8.42%
23,O=C(OCCN1CCOCC1)C1(c2ccccc2)CCCC1,-35.5%

row,Compound,"activity change, negative = inhibition"
1,CSc1ncnc2c1ncn2CC(=O)C1CCC2C3CCC4=CC(=O)CCC4(C)C3CCC12C (stereo not given),-83% (active)
2,COc1cc2nc(NCC(C)c3ccccc3)n3nc(-c4ccccc4)nc3c2cc1OC (stereo not given),5.32%
3,COc1ccc(Cn2c(=O)sc3ccccc32)cc1OC,-99.8% (active)
4,COc1cc(C2NC(=O)NC(c3ccccc3)=C2C(C)=O)c(Br)cc1OCC(N)=O (stereo not given),-0.681%
5,Brc1ccc(-c2n(-c3ccccn3)c3ccccc3[n+]2-c2ccccn2)cc1,-11.9%
6,O=C(CSc1nnc(-c2ccncc2)n1-c1ccccc1)Nc1ccc(Cl)c(Cl)c1,-5.77%
7,CC(C)c1ccc(O)c(CN2CCN(c3ccccc3)CC2)c1,12.7%
8,CN(c1ccccc1)S(=O)(=O)c1cc(C(=O)N2CCN(c3ncccn3)CC2)ccc1Cl,-61.7% (active)
9,O=C(/C=C/c1ccccc1)Nc1cc(-c2nc3cc(Cl)ccc3o2)ccc1Cl,88.6%
10,Cc1cccc2cc(CN(Cc3cccs3)C(=S)NCc3ccco3)c(=O)[nH]c12,-16.3%
11,CC(Sc1cccc[n+]1[O-])C(=O)Nc1cccc(S(=O)(=O)N2CCOCC2)c1 (stereo not given),28.7%
12,O=C(OCc1ccccc1)c1ccc(O)cc1,17.9%
13,Cc1ccc(-n2c(C)nnc2SCC(=O)NC2CC2)cc1,17.2%
14,Cc1ccc(C(=O)OCC(=O)Nc2ccc(Cl)cn2)cc1S(=O)(=O)N1CCOCC1,-11.7%
15,CC1=C(C(=O)OCc2ccc(C)cc2)C(c2ccccc2Cl)CC(=O)N1 (stereo not given),-36.9%
16,Cc1ccc2c(c1)c1c(c(=O)n(-c3ccccc3)c(=O)n1CC(=O)c1ccc(Cl)cc1)n2C,7.77%
17,COc1ccccc1CCNC(=O)c1cccn1-c1nnc(N2CCCCC2)s1,-14.3%
18,COc1ccc(N2CCN(C(=O)CSCc3nc(-c4ccccc4Cl)oc3C)CC2)cc1,-81.2% (active)
19,Cc1cccc(NC(=O)CSc2nc3c(oc4ccccc43)c(=O)n2-c2ccc(F)cc2)c1,-12%
20,COCCNc1ncnc2c1c(-c1ccccc1)cn2-c1ccc(C)c(Cl)c1,-33.4%
21,Cc1ccc(CNC(=O)CCc2c(C)nc3nc(CNC(=O)OC(C)(C)C)nn3c2C)cc1,-10.3%
